The values that follow come from PubChem BioAssay (NCATS).

Experiment [1] is described as follows: Cell Viability - Mesenchymal (AID 546).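 Also: cells exposed to compound for 40 hours before reading.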 Also: potency is read from the fitted curve at half-maximal effect. To be noted: mesenchymal cells viability, qHTS; activity change, negative = cytotoxicity: at 91.7 µM (top of the series). The method in brief:
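AC50 values reflect the drop in intracellular ATP in a human kidney mesenchymal line derived from normal glomeruli. Treatment lasts 40 hr at 37 °C in complete medium, and the signal comes from CellTiter-Glo luminescence.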

Experiment [2] in a line: Cellular Toxicity (caspase-3) HepG2 (AID 654). Also: potency is read from the fitted curve at half-maximal effect.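 As to caspase-3 activation: cells exposed to compound for 16 hours before reading; 0% = DMSO alone and 100% = caspase signal from 100 µM tamoxifen.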 To be noted: HepG2 caspase-3 activation, luminescence; series mostly up to 92.2 µM. An outline of the steps:
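Cells plated 5 hr at 37 °C, compound added, incubated 16 hr at 37 °C. Caspase-Glo 3/7 reagent followed, 20 min at room temperature, then luminescence read. Activation scored as signal increase; AC50 from Hill fit.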

A short description of experiment [3]: Cellular Toxicity (caspase-3) Jurkat (AID 655).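 Also: cells exposed to compound for 16 h at 37 °C before reading.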 Also: potency is read from the fitted curve at half-maximal effect. To be noted: Jurkat caspase-3 activation, luminescence; series mostly up to 92.2 µM. The method in brief:
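Jurkat cells (5000/well) in complete medium were treated with compounds for 16 hr at 37 °C, then Caspase-Glo 3/7 luminescence was read after 20 min at room temperature. Data normalized to DMSO (basal) and 100 uM tamoxifen (100%); AC50 from Hill fit.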

The nature of experiment [4]: Cellular Toxicity (caspase-3) HUV-EC-C (AID 656). To be noted: HUV-EC-C cells, caspase-3 activation (apoptosis), vehicle = 0, 100 µM tamoxifen = 100%; series mostly up to 92.2 µM. An outline of the steps: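 HUV-EC-C endothelial cells, 1000/well, were pre-incubated 5 hr at 37°C, then exposed to compounds for 16 hr at 37°C. Caspase-Glo 3/7 luminescence was read after 20 min at room temperature. AC50 came from Hill fits, normalized to DMSO and 100 uM tamoxifen.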

The nature of experiment [5]: Cellular Toxicity (caspase-3) SHSY5Y (AID 657). To be noted: SH-SY5Y caspase-3 activation, DMSO zero, 10 µM staurosporine = 100%; series mostly up to 91.7 µM. An outline of the steps: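 SH-SY5Y human neuroblastoma cells (1500/well) were treated with compounds for 16 h at 37 °C, then Caspase-Glo 3/7 luminescence was read after 1 h at room temperature. Data normalized to DMSO and 10 uM staurosporine; AC50 from Hill fits.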

Experiment [6] can be described thus: Cellular Toxicity (caspase-3) BJ (AID 658). To be noted: BJ fibroblasts, luminescence, normalized: DMSO 0%, staurosporine 100%; series mostly up to 91.7 µM. The method in brief:
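Readout: Caspase-Glo 3/7 luminescence increase in BJ cells after 16 hr treatment at 37 °C. Staurosporine and tamoxifen served as positive controls; AC50 values came from Hill modelling of data normalized to DMSO and 10 uM staurosporine.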

A short description of experiment [7]: Cellular Toxicity (caspase-3) MRC-5 (AID 659). To be noted: MRC-5 cells, luminescence, normalized: DMSO 0%, 10 µM staurosporine 100%; series mostly up to 91.7 µM. An outline of the steps:
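Concentration-dependent caspase 3/7 activation is measured in human normal lung fibroblasts (MRC-5) following 16-hour treatment. AC50 values come from standard Hill-equation modeling of luminescence normalized to DMSO and 10 uM staurosporine.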

Experiment [8] in a line: Cellular Toxicity (caspase-3) Mesangial (AID 660).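 Also: combined caspase 3 and 7 activity read by Caspase-Glo luminescence; cells exposed to compound for 16 h before the caspase read.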 Also: potency is read from the fitted curve at half-maximal effect. To be noted: mesangial cells; Potency: caspase-3 activation; series mostly up to 91.7 µM. An outline of the steps:
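Mesangial cells, 1000/well, 5 h settle at 37 °C; compound 16 h, 37 °C; Caspase-Glo 3/7 reagent 20 min RT; luminescence. Norm.: DMSO = 0%, tamoxifen 100 uM = 100%. AC50, Hill fit.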

The nature of experiment [9]: Cellular Toxicity (caspase-3) SK-N-SH (AID 661). Also: potency is read from the fitted curve at half-maximal effect. To be noted: SK-N-SH caspase-3 activation, qHTS; series mostly up to 91.7 µM. An outline of the steps:
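Human neuroblastoma SK-N-SH, 1500 cells/well, 5 hr pre-incubation, then compound 16 hr, 37 °C. Caspase-Glo 3/7 reagent, 1 hr RT, luminescence. Norm. to DMSO/10 uM staurosporine; Hill-fit AC50.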

For experiment [10], the target named is 3',5'-cyclic-AMP phosphodiesterase 4B (Homo sapiens) (UniProt Q07343). As to the kind of experiment: qHTS Assay for Inhibitors of PDE-IV (AID 607; active = well fitted activation curve with a large enough effect in the main read-out, with a control signal flat, not every such curve was filed as active; also: % of control where 0% means no effect). To be noted: HEK293 ACTOne CNG channel cells, membrane potential fluorescence; series mostly up to 22.9 µM. An outline of the steps: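 Live HEK293 cells with a modified cyclic nucleotide-gated (CNG) channel report intracellular cAMP via membrane-potential dye fluorescence (ex 535/em 590 nm). Endogenous PDE-IV was targeted. Compounds were tested at up to 22.9 uM final; RO 20-1724 100 uM served as control.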
3',5'-cyclic-AMP phosphodiesterase 4B (Homo sapiens), sequence (Q07343 whole entry, looked up): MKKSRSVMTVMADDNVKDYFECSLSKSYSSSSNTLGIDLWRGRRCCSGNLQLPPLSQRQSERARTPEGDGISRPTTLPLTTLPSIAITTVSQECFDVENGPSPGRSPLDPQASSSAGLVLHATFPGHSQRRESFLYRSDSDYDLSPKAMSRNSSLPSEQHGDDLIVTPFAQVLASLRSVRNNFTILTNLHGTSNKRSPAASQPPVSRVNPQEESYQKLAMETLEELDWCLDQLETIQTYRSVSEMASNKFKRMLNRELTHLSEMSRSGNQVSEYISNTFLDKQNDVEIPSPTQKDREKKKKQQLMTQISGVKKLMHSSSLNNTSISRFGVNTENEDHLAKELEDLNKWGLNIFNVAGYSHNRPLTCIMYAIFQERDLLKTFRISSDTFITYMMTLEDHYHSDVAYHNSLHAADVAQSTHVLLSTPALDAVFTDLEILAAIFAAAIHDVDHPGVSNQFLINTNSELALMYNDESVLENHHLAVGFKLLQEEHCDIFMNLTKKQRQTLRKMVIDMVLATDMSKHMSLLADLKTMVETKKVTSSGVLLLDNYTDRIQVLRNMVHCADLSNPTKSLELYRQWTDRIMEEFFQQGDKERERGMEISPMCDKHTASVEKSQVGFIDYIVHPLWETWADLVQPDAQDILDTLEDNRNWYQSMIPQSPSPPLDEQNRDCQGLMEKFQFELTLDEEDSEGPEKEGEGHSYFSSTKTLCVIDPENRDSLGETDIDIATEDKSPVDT

Records with an inconclusive call do not appear. The source made the active and inactive calls. Unless noted, calls follow the shape of the dose curve; as a rule, active = well fitted curve in the direction sought with a large enough effect; inconclusive = small, poorly fitted or top-dose-only effect, or another doubt; inactive = no such curve, though single readings can be large; an effect the other way counts as inactive or inconclusive.

In the case of `CN(C)c1ccc(N=NS(=O)(=O)O)cc1`, the Potency result in [1], in experiment [2], in experiment [3], in [8] and in [9] was “inactive” throughout. Further, the outcome in experiment [4], in [5], in experiment [6] and in experiment [7] was inactive.

Take `O=C1NC(O)=NC1(c1ccccc1)c1ccccc1`: the result in experiment [10] was inactive.

Regarding `O=c1[nH]c2cc(C(F)(F)F)ccc2n1-c1cc(C(F)(F)F)ccc1O`, the compound was classed as inactive in experiment [10].

Turning to `O=C(O)c1cc(=O)c2ccccc2[nH]1`, in [10], the call was inactive.

Take `COc1cc(CNC(=O)CCCC/C=C/C(C)C)ccc1O`: the Potency result in experiment [1], in experiment [2], in experiment [3], in [8] and in experiment [9] was “inactive” throughout. In addition, the result in [4], in [5], in [6] and in experiment [7] was inactive.

On to `S=c1[nH]c2ccccc2s1`, for which the Potency result in [1], in [2], in experiment [3], in experiment [8] and in [9] was “inactive” throughout. Further, the outcome in experiment [4], in [5], in [6] and in [7] was inactive.

Regarding `CN1CCC[C@H]1c1cccnc1`, the Potency result in experiment [1], in experiment [2], in [3], in experiment [8] and in [9] was “inactive” in each case. In addition, the compound was called inactive in experiment [4], in experiment [5], in experiment [6] and in experiment [7].

In the case of `Oc1ccccc1O`, the Potency entry in [1], in experiment [2], in [3], in experiment [8] and in [9] was “inactive” in each case. For the same compound, the call in experiment [10], in [4], in [6] and in experiment [7] was inactive.

On to `Nc1ccc(O)c([N+](=O)[O-])c1`, for which the Potency result in experiment [1], in experiment [2], in experiment [3], in experiment [8] and in experiment [9] was “inactive” in each case. In addition, the outcome in experiment [4], in [5], in experiment [6] and in experiment [7] was inactive.

Regarding `Clc1ccc(N2CCN(Cc3c[nH]c4ncccc34)CC2)cc1`, the call in experiment [10] was inactive.

`O=C1CN(/N=C/c2ccc([N+](=O)[O-])o2)C(=O)N1`: the Potency entry in [1], in [2], in experiment [3], in [8] and in experiment [9] was “inactive” throughout. The compound was classed as inactive in experiment [4], in experiment [5], in experiment [6] and in experiment [7].

Take `NCCO`: the Potency entry in [1], in experiment [2], in [3], in experiment [8] and in experiment [9] was “inactive” in each case. Moreover, the compound was called inactive in [4], in [5], in experiment [6] and in [7].

For `CCCCCCCCCCCCCCCCCC(=O)O`, the Potency result in experiment [1], in experiment [2], in experiment [3], in experiment [8] and in experiment [9] was “inactive” each time. Also, the compound was called inactive in [4], in experiment [5], in [6] and in experiment [7].

Regarding `CC1(C)S[C@@H]2[C@H](NC(=O)[C@H](N)c3ccccc3)C(=O)N2[C@H]1C(=O)O`, the Potency entry in experiment [1], in experiment [2], in [3], in experiment [8] and in experiment [9] was “inactive” throughout. Also, the compound was classed as inactive in [4], in experiment [5], in experiment [6] and in experiment [7].

Turning to `C#C[C@]1(O)CC[C@H]2[C@@H]3CCc4cc(O)ccc4[C@H]3CC[C@@]21C`, the Potency result in experiment [1], in experiment [2], in experiment [3], in [8] and in experiment [9] was “inactive” in each case. Also, the compound was classed as inactive in experiment [4], in [5], in [6] and in experiment [7].

For `CCCOC(=O)c1ccc(O)cc1`, the Potency entry in experiment [1], in experiment [2], in experiment [3], in [8] and in [9] was “inactive” in each case. Moreover, the compound was called inactive in experiment [4], in experiment [5], in experiment [6] and in experiment [7].

Consider `CN(C)CCC(c1ccc(Cl)cc1)c1ccccn1` (configuration not stated), for which the Potency entry in experiment [1], in experiment [2], in experiment [3], in experiment [8] and in experiment [9] was “inactive” throughout. Also, the compound was called inactive in experiment [4], in [5], in experiment [6] and in experiment [7].

For `O=C(O)CC[C@@H](C(=O)O)N1C(=O)c2ccccc2C1=O`, the call in [10] was inactive.

Turning to `c1cnc2c(c1)ccc1cccnc12`, the Potency entry in [1], in experiment [2], in [8] and in experiment [9] was “inactive” each time. Further, the call in [10], in experiment [4], in experiment [5], in experiment [6] and in experiment [7] was inactive. Also, in experiment [3], the Potency is 6.31 µM (active).

For `O=C(c1cc(O)c(O)c([N+](=O)[O-])c1)c1ccccc1F`, the compound was classed as inactive in [10].

In the case of `O=C(O)c1cc(=O)c2c(Cl)cc(Cl)cc2[nH]1`, in experiment [10], the compound was classed as inactive.

Take `N=C1N=C(N)c2cc3ccccc3cc21`: the activity change, negative = cytotoxicity in experiment [1] was -91.8% (active). In [8], the Potency result was “inactive”. Besides, the Potency in experiment [9] was 31.6 µM (active).

On to `Nc1ccc(O)c(C(=O)O)c1`, for which the Potency result in experiment [1], in experiment [2], in experiment [3], in experiment [8] and in experiment [9] was “inactive” each time. For the same compound, the call in experiment [10], in experiment [4], in [5], in experiment [6] and in experiment [7] was inactive.

`CN(C)c1ccc(C(=C2C=CC(=[N+](C)C)C=C2)c2ccccc2)cc1`: the Potency in experiment [1] is 316 nM (active); in [2] it was 631 nM (active); in [8], 1.26 µM (active); in experiment [9], 1 µM (active). In addition, the compound was called inactive in experiment [10] and in experiment [4].

As to `COc1cc(/C=C/C(=O)CC(=O)/C=C/c2ccc(O)c(OC)c2)ccc1O`, the Potency entry in experiment [1], in experiment [2] and in experiment [9] was “inactive” each time. Moreover, the result in [4], in experiment [5] and in experiment [6] was inactive.

In the case of `NCCSSCCN`, the call in experiment [10] was inactive.

`Nc1nc2ccc([N+](=O)[O-])cc2s1`: the Potency entry in [1], in experiment [2], in [3], in [8] and in experiment [9] was “inactive” in each case. The compound was classed as inactive in experiment [4], in [5], in [6] and in experiment [7].

Regarding `Nc1ccc([N+](=O)[O-])cc1O`, the Potency entry in experiment [1], in [2], in experiment [3], in experiment [8] and in experiment [9] was “inactive” each time. The outcome in experiment [4], in [5], in experiment [6] and in experiment [7] was inactive.

As for `O=C(O)/C=C\C(=O)O`, the Potency result in experiment [1], in experiment [2], in [3], in experiment [8] and in [9] was “inactive” throughout. In addition, the call in experiment [4], in experiment [5], in [6] and in [7] was inactive.

Take `CCCn1c(=O)c2[nH]c(-c3ccc(OCC(=O)NCCN)cc3)nc2n(CCC)c1=O`: the outcome in [10] was inactive.

`c1ccc2sc(SSc3nc4ccccc4s3)nc2c1`: the Potency entry in experiment [1], in experiment [2], in experiment [3], in [8] and in [9] was “inactive” each time. Also, the compound was called inactive in experiment [4], in experiment [5], in experiment [6] and in [7].
